Source: the supplement of paper PMC11732987, “Enantioselective OTUD7B fragment discovery through chemoproteomics screening and high-throughput optimisation” (Communications Chemistry, 2025)

Columns and labels:
Assay in all cases: log2 ratio of Biotin-Ahx-Ub-VS probe labelling (fragment/DMSO); higher = less target engagement (more negative = stronger competition), active = hit call of the paper (q ≤ 0.05, log2 ratio ≤ -1)
Details in all cases: compound concentration: 200 uM; treatment time: 3 h
OTUD6B = target: T1, OTUD6B (UniProt Q8N6M0)
T1 sequence (whole entry): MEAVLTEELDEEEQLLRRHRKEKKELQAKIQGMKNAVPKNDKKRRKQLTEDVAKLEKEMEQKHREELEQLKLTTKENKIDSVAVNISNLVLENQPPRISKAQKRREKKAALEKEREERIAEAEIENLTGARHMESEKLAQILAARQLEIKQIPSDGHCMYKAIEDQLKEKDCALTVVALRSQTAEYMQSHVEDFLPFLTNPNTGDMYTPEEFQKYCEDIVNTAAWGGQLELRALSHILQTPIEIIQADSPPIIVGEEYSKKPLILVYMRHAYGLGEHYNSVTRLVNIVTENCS
Outline: (§1)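 Fragment (200 µM) or vehicle was incubated for 3 h with triplicate HEK293T lysate samples of 495 µg, which were then treated with Biotin-Ahx-Ub-VS at 0.5 µM final for 1 h. Labelled DUBs were enriched on NeutrAvidin, digested with LysC and trypsin, and analysed by diaPASEF LC-MS/MS. Values are average log2 fragment/vehicle ratios from an unpaired t-test on global-median-normalised Spectronaut label-free quantities, using proteins with ≥2 unique peptides.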

OTUD7B = target: T2, OTUD7B (UniProt Q6GQQ9)
T2 sequence (whole entry): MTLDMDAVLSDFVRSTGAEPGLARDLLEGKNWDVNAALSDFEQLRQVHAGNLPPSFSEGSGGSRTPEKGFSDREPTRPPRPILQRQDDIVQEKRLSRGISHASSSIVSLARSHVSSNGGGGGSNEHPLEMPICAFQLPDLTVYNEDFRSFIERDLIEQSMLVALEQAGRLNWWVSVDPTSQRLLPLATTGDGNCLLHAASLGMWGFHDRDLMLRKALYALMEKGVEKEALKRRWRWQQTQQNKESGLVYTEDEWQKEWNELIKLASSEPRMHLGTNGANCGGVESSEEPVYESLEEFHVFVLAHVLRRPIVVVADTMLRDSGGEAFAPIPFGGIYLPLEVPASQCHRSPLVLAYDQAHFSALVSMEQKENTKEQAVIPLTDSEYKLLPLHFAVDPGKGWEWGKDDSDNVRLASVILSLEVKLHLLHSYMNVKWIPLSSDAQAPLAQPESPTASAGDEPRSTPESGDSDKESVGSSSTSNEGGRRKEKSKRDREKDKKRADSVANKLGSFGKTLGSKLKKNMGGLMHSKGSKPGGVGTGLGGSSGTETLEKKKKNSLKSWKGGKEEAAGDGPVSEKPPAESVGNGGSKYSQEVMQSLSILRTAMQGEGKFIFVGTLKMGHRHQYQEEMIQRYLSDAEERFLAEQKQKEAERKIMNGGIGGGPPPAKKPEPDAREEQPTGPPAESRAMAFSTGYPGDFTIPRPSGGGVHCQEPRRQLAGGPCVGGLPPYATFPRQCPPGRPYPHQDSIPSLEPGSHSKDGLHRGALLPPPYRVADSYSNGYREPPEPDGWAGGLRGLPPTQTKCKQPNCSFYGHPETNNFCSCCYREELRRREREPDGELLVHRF
Outline: as §1

PRPF8 = PRPF8 (UniProt Q6P2Q9)
Outline: as §1

PSMD7 = target: T3, PSMD7 (UniProt P51665)
T3 sequence (whole entry): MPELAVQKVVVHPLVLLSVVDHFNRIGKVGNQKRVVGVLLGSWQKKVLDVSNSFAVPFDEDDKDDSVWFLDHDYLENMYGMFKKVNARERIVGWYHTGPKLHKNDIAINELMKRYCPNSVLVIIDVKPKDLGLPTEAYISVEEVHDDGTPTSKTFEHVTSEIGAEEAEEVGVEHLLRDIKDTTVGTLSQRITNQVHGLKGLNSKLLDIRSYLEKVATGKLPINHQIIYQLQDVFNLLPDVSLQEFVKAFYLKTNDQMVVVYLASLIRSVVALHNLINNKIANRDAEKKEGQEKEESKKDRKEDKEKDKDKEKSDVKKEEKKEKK
Outline: as §1

UCHL1 = UCHL1 (UniProt P09936)
UCHL1, sequence (P09936 whole entry, looked up): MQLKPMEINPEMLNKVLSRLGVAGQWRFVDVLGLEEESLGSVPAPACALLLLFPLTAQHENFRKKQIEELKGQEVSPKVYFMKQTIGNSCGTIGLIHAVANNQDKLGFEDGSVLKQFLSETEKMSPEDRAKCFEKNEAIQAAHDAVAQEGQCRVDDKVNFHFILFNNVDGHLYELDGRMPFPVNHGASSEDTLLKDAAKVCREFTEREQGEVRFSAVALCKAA
Outline: as §1

UCHL3 = target: T4, UCHL3 (UniProt P15374)
T4 sequence (whole entry): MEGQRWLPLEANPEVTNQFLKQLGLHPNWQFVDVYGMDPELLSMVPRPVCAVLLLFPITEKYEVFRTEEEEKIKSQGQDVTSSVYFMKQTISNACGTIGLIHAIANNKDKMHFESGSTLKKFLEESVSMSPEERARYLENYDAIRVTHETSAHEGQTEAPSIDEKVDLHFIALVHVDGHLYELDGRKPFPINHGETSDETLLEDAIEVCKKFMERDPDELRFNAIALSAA
Outline: as §1

UCHL5 = target: T5, UCHL5 (UniProt Q9Y5K5)
T5 sequence (whole entry): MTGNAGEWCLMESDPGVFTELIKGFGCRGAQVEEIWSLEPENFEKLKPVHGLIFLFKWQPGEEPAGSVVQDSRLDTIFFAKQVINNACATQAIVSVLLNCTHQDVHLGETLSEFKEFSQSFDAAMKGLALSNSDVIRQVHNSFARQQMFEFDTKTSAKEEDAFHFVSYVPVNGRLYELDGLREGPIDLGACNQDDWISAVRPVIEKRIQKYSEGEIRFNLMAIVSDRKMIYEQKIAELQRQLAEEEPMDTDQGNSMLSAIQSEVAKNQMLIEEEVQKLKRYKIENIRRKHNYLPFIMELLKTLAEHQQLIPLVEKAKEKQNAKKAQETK
Outline: as §1

USP10 = USP10 (UniProt Q14694)
USP10, sequence (Q14694 whole entry): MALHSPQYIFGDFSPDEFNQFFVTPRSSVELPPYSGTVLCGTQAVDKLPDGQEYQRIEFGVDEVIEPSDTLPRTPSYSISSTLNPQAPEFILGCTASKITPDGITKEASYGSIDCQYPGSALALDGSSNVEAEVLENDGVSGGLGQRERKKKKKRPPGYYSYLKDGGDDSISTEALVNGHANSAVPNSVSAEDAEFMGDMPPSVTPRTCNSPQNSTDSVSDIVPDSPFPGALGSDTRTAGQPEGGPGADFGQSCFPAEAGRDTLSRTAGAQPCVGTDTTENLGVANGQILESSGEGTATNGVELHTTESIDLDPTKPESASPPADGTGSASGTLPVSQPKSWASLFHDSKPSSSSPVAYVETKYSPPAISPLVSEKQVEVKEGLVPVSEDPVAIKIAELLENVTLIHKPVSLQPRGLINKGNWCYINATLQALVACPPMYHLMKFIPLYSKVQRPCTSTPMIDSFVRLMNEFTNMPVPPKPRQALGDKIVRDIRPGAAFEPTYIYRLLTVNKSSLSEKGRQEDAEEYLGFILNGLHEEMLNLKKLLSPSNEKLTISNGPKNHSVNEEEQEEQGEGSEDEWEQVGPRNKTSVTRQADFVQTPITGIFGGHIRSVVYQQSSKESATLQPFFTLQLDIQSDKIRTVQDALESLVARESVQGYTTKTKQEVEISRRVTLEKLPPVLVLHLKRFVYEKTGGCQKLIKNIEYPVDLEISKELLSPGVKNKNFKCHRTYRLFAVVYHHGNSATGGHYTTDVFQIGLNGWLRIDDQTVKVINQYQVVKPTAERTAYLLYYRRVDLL
Outline: as §1

USP15 = target: T6, USP15 (UniProt Q9Y4E8)
T6 sequence (whole entry): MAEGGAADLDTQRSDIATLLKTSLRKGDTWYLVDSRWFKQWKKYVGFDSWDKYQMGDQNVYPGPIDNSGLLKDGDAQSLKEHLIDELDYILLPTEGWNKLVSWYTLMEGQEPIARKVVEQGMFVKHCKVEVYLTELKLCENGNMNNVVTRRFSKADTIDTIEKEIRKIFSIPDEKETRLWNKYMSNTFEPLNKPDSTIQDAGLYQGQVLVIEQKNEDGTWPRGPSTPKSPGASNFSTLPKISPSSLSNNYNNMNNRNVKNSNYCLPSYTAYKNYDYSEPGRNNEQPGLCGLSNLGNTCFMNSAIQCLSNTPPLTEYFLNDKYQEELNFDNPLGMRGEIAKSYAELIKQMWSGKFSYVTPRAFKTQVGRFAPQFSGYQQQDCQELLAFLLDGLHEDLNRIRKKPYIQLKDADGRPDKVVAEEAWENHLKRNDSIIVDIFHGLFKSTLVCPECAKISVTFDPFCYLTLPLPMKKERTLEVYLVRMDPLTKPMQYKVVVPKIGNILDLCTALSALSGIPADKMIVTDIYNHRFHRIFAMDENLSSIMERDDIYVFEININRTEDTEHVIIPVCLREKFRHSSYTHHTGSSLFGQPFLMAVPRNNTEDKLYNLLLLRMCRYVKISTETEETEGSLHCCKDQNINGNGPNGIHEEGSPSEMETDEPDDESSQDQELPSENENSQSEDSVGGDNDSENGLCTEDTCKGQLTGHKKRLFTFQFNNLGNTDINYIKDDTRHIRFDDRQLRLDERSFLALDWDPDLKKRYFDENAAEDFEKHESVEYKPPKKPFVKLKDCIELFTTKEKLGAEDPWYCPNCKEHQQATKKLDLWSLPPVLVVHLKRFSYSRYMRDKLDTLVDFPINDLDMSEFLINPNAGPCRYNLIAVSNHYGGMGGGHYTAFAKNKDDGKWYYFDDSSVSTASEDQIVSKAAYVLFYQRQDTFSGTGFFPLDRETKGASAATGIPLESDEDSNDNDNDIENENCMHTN
Outline: as §1

USP16 = USP16 (UniProt Q9Y5T5)
USP16, sequence (Q9Y5T5 whole entry, looked up): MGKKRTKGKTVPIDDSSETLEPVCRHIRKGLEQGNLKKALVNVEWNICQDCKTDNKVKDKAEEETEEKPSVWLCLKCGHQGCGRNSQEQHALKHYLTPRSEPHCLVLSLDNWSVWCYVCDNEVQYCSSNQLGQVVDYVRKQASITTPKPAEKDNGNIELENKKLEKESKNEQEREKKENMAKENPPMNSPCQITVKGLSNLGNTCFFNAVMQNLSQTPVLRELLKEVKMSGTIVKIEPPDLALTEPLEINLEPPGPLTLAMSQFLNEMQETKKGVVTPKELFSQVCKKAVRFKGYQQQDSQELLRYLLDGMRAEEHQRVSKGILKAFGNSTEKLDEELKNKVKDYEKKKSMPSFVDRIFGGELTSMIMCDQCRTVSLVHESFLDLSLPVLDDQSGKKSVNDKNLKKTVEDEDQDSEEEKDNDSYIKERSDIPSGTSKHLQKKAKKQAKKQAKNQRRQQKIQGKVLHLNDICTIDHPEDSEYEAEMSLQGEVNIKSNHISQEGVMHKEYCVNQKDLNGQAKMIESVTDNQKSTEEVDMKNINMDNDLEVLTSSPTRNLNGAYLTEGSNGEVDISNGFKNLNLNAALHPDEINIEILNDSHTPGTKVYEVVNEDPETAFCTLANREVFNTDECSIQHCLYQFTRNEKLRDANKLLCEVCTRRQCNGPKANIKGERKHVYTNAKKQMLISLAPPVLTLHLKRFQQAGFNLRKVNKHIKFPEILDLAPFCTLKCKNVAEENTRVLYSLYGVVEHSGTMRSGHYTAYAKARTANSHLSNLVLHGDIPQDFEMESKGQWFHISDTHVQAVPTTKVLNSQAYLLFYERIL
Outline: as §1

Measured: log2 ratio of Biotin-Ahx-Ub-VS probe labelling

Cc1ncc2c(n1)CCN(C(=O)CCl)C2
inactive: OTUD6B -0.152 | OTUD7B -0.47 | PRPF8 0.0188 | PSMD7 0.0625 | UCHL1 -0.771 | UCHL3 0.268 | UCHL5 0.0568 | USP10 -0.242 | USP15 -0.636 | USP16 -0.136
